Target: COP9 signalosome complex subunit 4 (UniProt Q9BT78)
Test: cross-link between two proteins; cross-linking mass spectrometry

E3 ubiquitin-protein ligase RBX1, P62877, sequence (P62877 whole entry): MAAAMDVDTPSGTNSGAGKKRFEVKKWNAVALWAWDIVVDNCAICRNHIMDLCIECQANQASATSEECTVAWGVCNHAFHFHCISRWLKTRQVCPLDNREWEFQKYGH

## E3 ubiquitin-protein ligase RBX1, P62877
  listed as a hit: yes
